The structures appear in SMILES notation. Results filed as inconclusive are left out. A call without a number means that no potency is given here. Activity calls are given as the source filed them. Calls follow the shape of the dose curve; as a rule, active = well fitted inhibition curve with a large enough effect; inconclusive = small, poorly fitted or top-dose-only effect; inactive = flat fitted curve, though single readings scatter.
Potency is read from the fitted curve at half-maximal effect.

The subject of one assay is AS120. Nature of the assay: qHTS profiling for inhibitors of Plasmodium falciparum proliferation (AID 504749). Also: nearly all actives have a fitted effect of over 60% in size. As to conditions: P. falciparum in erythrocytes, SYBR Green DNA, 72 h; series mostly up to 28.7 µM. The method in brief: (§1)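 P. falciparum-infected erythrocytes (0.3% parasitemia, 2.5% hematocrit) incubated with compound 72 h at 37 C, 5% CO2. Parasite DNA detected by SYBR Green after lysis, overnight at room temperature; normalised to 0.29 uM artemisinin and DMSO.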
(Quantitative high-throughput screening tests each substance at several concentrations.)
`CN(C)[C@H]1C(=O)C(C(=O)NCN2CCCC2)=C(O)[C@]2(O)C(=O)C3=C(O)c4c(O)cccc4[C@](C)(O)[C@H]3C[C@H]12`: the Potency entry is “inactive”.

Take `C[C@]12CC[C@H]3c4ccc(O)cc4CC[C@@H]3[C@H]1CC[C@@H]2OC(=O)CCC1CCCC1`: the Potency entry is “inactive”.

Regarding `Cc1cn([C@H]2C[C@H](N=[N+]=[N-])[C@H](CO)O2)c(=O)[nH]c1=O`, the Potency result is “inactive”.

With `O=C(O)[C@@H](S)[C@H](S)C(=O)O`, the Potency was 5.62 µM (active).

Turning to `CC(C)(C)NC[C@@H](O)c1ccc(O)c(CO)n1`, the Potency result was “inactive”.

With `NS(=O)(=O)c1cc2c(cc1Cl)N[C@H](Cc1ccccc1)NS2(=O)=O`, the Potency result was “inactive”.

A further assay concerns ATS189. Described as above. As to conditions: P. falciparum in erythrocytes, SYBR Green DNA, 72 h; series mostly up to 28.7 µM. The essentials:
as §1
Take `CN(C)[C@H]1C(=O)C(C(=O)NCN2CCCC2)=C(O)[C@]2(O)C(=O)C3=C(O)c4c(O)cccc4[C@](C)(O)[C@H]3C[C@H]12`: the Potency entry was “inactive”.

With `Cc1cn([C@H]2C[C@H](N=[N+]=[N-])[C@H](CO)O2)c(=O)[nH]c1=O`, the Potency result is “inactive”.

As for `CC(C)(C)NC[C@@H](O)c1ccc(O)c(CO)n1`, the Potency entry was “inactive”.

In the case of `NS(=O)(=O)c1cc2c(cc1Cl)N[C@H](Cc1ccccc1)NS2(=O)=O`, the Potency entry was “inactive”.

The record behind these values is PubChem BioAssay (NCATS).
